A selection: hits, their analogues and other compounds. The true share with any hit is near 5.4%.
Beta apoptosis: inhibitors of cytokine-induced beta cell apoptosis, primary screen, luminescence; INS-1E cytokine-induced death, ATP luminescence, 48 h; percent of positive-control rescue, neutral wells zero; protection from apoptosis, % (concentration not given with the values); 0.8% of 300,000 active;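 active = Every replicate reaches about 75%, or at least half do and their mean reaches it too, limit read from the data; inconclusive = At least half of replicates reach the limit but their mean does not; inactive = Under half of replicates reach the limit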;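 also: 0% = cytokine-treated negative control wells and 100% = positive control rescue; higher means more ATP so stronger rescue from cytokine killing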
Calb FLC: C. albicans growth inhibition with fluconazole, primary screen, CaCi-2 strain, Alamar Blue fluorescence | 0.57% of 300,000 active | growth inhibition, % (test concentration not listed) | C. albicans CaCi-2 (fluconazole-resistant clinical isolate) + fluconazole, 48 h;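 active = growth inhibition above about 58% in most replicates, limit read from the data, passing the limit was not always enough; inconclusive = exactly half the replicates above a set limit; inactive = most replicates below a set limit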;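 also: all wells also contain fluconazole at 8 µg/ml as a sub-toxic cotreatment; 0% = median of DMSO wells and 100% = median of geldanamycin control wells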
Mdm2-MdmX inh: inhibitors of human Mdm2-MdmX association, primary screen, cell-based, luminescence, split luciferase, SaOS-2, uHTS; inhibition, % at 8 µM; Protein Mdm4 (Homo sapiens) + E3 ubiquitin-protein ligase Mdm2 (Homo sapiens), …; 3% of 330,000 active; SaOS-2 split-luciferase Mdm2/MdmX complementation;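 active = inhibition of at least 50% at 8 µM in the primary screen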
Target sequence (O15151 whole entry, looked up): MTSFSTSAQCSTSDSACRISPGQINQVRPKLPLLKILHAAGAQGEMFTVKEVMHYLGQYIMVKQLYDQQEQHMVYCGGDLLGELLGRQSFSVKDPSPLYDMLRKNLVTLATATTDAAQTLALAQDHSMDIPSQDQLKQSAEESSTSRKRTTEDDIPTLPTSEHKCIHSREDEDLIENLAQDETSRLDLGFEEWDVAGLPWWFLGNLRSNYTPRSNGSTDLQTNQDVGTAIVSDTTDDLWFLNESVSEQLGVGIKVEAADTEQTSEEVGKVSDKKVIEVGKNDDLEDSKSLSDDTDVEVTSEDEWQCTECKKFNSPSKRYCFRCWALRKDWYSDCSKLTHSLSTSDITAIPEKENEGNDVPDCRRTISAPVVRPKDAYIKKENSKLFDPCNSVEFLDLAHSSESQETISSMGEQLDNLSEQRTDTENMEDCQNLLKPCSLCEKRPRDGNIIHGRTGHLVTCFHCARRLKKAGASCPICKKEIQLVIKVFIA
Target sequence (Q00987 whole entry, looked up): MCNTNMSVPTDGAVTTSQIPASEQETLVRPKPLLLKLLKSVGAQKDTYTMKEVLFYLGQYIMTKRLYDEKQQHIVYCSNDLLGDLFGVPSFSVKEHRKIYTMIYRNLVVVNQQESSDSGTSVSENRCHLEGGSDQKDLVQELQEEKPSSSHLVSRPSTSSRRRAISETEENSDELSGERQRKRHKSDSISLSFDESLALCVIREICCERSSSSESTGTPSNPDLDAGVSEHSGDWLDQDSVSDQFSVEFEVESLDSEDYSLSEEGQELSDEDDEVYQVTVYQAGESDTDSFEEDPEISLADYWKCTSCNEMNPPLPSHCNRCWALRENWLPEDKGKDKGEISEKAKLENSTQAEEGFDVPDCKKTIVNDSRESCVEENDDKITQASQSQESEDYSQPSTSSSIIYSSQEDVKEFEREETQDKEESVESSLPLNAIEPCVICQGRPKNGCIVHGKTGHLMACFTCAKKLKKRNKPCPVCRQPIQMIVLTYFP
MPTP block: mitochondrial permeability transition pore inhibitors, primary screen, biochemical, isolated mouse mitochondria, absorbance; inhibition, % at 10 µM; AID 602449, 2012; Ca2+ swelling absorbance, 30 min; 1.4% of 360,000 active;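 active = inhibition of 50% or more, scaled per plate between neutral and stimulator controls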;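 also: 0% = DMSO wells given calcium and 100% = 1 mM EGTA wells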
CSC inhib: cancer stem cell viability inhibitors, primary screen, luminescence | AID 2717, 2010 | 1.1% of 300,000 active | inhibition, % at 7.5 µM | cancer stem cell-like cells viability; in the data active = inhibition above about 75%; inconclusive = no clear call, values can overlap the other calls; tested in HMLE shEcad cells
SKKanGAS inh: S. pyogenes SKKanGAS growth inhibitors in kanamycin, primary screen, streptokinase expression inhibitor project, SKKanGAS strain, BacTiter-Glo luminescence. 6 h. 1.3% of 300,000 active. inhibition, % at 7.5 µM;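 active = mean replicate score, as percent of positive control median, at least 50; inconclusive = mean below 50 but one replicate at or above 50; inactive = mean and every replicate below 50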;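 also: strain carries kanamycin resistance gene driven by streptokinase promoter and grows in 40 µg/ml kanamycin; loss of luminescence reflects streptokinase promoter inhibition or plain growth inhibition; 0% = median of DMSO wells and 100% = positive control at its reference dose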
Mdm2 MdmX conf: Mdm2-MdmX complex disruptors, retested hits, confirmation, luminescence, single concentration. shares compounds with Mdm2-MdmX inh. Mdm2-MdmX binding, luminescent assay. inhibition, % at 8 µM. 55% of 10,000 active. AID 489028, 2010; in the data active = inhibition above about 40%
Full FLuc ctr: full-length luciferase signal inhibition, confirmation, counter-screen for Mdm2/MdmX interaction inhibitor project, cell-based, single concentration, SaOS-2; 77% of 6,200 active; AID 504607, 2011; SaOS-2 full-length luciferase counterscreen, luminescence; shares compounds with Mdm2-MdmX inh; inhibition, % at 8 µM;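 active = mean inhibition at 8 µM reaching about 37%, which flags the compound as non-specific, limit read from the data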;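 also: p53-null SaOS-2 cells with luciferase driven by a doxycycline-inducible promoter; compound on cells about two nights before reading with doxycycline added after day one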
* hit, by the source's call; ? = inconclusive; . = no result given.

SMILES	Beta apoptosis	Calb FLC	Mdm2-MdmX inh	MPTP block	CSC inhib	SKKanGAS inh	Mdm2 MdmX conf	Full FLuc ctr
Cn1cc(CN2CCc3c([nH]c4ccccc34)C2C(C)(C)C)cn1 (configuration not stated)	-3.7	-3.8	-19.1	-2.3	-6.5	8.2	.	.
O=C(CCl)N1CCN(S(=O)(=O)c2ccc3c(c2)CCC3)CC1	-6.4	.	63.8*	-0.8	.	.	6.8	.
COc1ccc(Cl)cc1Nc1nc(NCCO)nc(N2CCCC2)n1	-2.7	14.3	14.0	-11.4	-11.0	-3.2	.	.
CN(CC(=O)Nc1c(Cl)cccc1Cl)C(=O)c1cccn1C	-9.9	-7.1	22.6	-0.3	-2.7	-1.5	.	.
COC(=O)[C@@]12CCCCN1[C@H](c1ccc(-c3ccc(Cl)c(Cl)c3)cc1)[C@H]1C(=O)N(C)C(=O)[C@H]12	4.4	.	66.9*	0.7	.	.	20.5	.
O=C1c2ccccc2-c2n[nH]c(=O)c3ccc(N4CCCCC4)c1c23	0.5	38.6	52.4*	1.0	-6.1	32.8	14.8	.
O=c1[nH]nc(Sc2ncnc3sccc23)n1CCc1ccccc1	-6.0	1.6	85.4*	2.3	5.5	4.4	43.1*	8.1
N=C1C(c2nc3ccccc3s2)=C(O)CN1NC(=O)c1ccccc1[N+](=O)[O-]	-1.4	13.7	54.4*	-0.9	9.6	-8.9	1.4	.
COC(CNC(=O)c1ccc2c(c1)nc(C)n2-c1cccc(C)c1)OC	-3.6	1.5	-33.7	0.8	-9.3	1.3	.	.
Nc1ccc(N=Nc2ccccc2)c(N)n1	.	.	-8.8	-0.4	.	1.6	.	.
CN(C)/N=C/C=C1\CCC/C(=C\c2ccc(F)c(F)c2)C1=O	18.8	13.0	77.1*	-0.9	84.9*	-12.3	27.9	44.4*
COc1cc(/C=C2\SC(=S)N(CCC(=O)Nc3ccc(O)cc3)C2=O)cc(OC)c1OC	4.2	-8.0	92.4*	0.5	15.7	8.8	15.4	.
COc1ccc2c(c1)-c1c(ssc1=S)C(C)(C)N2C(=O)CSC1=NCCS1	-3.0	15.9	64.0*	-0.8	13.6	-0.1	33.0	.
COC(=O)[C@@]12CCCCN1[C@H](c1ccc(-c3cc(C(C)=O)cs3)cc1)[C@H]1C(=O)N(C)C(=O)[C@H]12	23.5	13.0	67.4*	-1.7	-11.0	20.2	22.4	.
CCC(O)(c1ccc(OC)cc1)C(CN1CCOCC1)c1ccccc1 (configuration not stated)	-4.2	-24.5	22.6	-0.6	-10.1	.	.	.
COc1cc2c(-c3ccc4cc[nH]c4c3)c(-c3ccc(C#N)cc3)oc(=O)c2cc1OC	27.0	.	58.8*	0.0	38.8	.	35.1	52.0*
CC(C)COc1ccc(-c2nnc(-c3ccco3)o2)cc1	6.0	18.9	-111.1	4.6	-2.6	38.2	.	.
Cc1ccccc1CNC(=O)C1CCCN(c2nnc(C)c3c(C)n(-c4ccccc4)nc23)C1 (configuration not stated)	10.8	-16.6	33.3	0.6	10.6	3.3	.	.
CCCN(CC1CC1)C(=O)COC(=O)c1oc2c(F)cccc2c1C	-5.8	.	26.7	-0.5	-21.6	.	.	.
Cc1ccc(C(=O)Nc2ccccc2C(=O)O)cc1NC(=O)COc1c(C)cccc1C	-1.2	22.4	23.4	-2.9	-17.1	21.6	.	.
O=C(NCCc1ccc(Cl)cc1)Nc1ccc(F)cc1	-3.7	-4.4	5.4	0.9	-4.1	-14.3	.	.
CCS(=O)(=O)N1Cc2ccccc2CC1C(=O)Nc1nc2ccccc2s1 (configuration not stated)	-0.5	-13.9	59.2*	2.0	-1.5	6.9	69.8*	162.4*
Cc1cc(C2=NNC(=Nc3ccccc3)SC2)c(C)n1C	-12.7	-41.8	-89.9	0.5	-13.1	2.9	.	.
COc1ccc(/C=C/C(=O)OCC(=O)NCCC2=CCCCC2)cc1	-1.4	15.5	15.9	-0.3	-7.3	-14.3	.	.
CC(C)(C)C1CCC(CN2C(Nc3ccccc3)=NC[C@@H]2Cc2ccccc2)CC1 (some centres not stated)	23.5	.	100.5*	5.9	106.7*	.	39.9	47.2*
SMILES	Beta apoptosis	Calb FLC	Mdm2-MdmX inh	MPTP block	CSC inhib	SKKanGAS inh	Mdm2 MdmX conf	Full FLuc ctr
O=C(CN1C(=O)C2C3C=CC(C3)C2C1=O)Nc1cccc(S(=O)(=O)N2CCCC2)c1 (configuration not stated)	-1.9	-2.2	15.7	-0.1	-6.4	-7.1	.	.
O=C(CN1C(=O)c2ccccc2S1(=O)=O)c1ccccc1	-6.8	26.4	78.1*	-1.4	-7.2	3.1	65.0*	97.8*
CCCCOc1ccc(C(=O)C(CN2CCOCC2)c2ccccc2)cc1 (configuration not stated)	67.2	-3.0	94.1*	-4.1	111.4*	1.7	74.4*	21.1
CC(C)C[C@H]1CN=C(Nc2ccccc2)N1CCc1cccc(F)c1	-4.6	.	57.9*	1.0	26.3	.	-18.6	.
COc1cccc(-c2ccc(C#N)c(OC(=O)c3ccc(Cl)cc3)n2)c1	-1.9	0.7	-0.7	-0.3	-3.9	-1.2	.	.
CCOC(=O)c1c(NC(=O)Cc2cccs2)sc(C(=O)NC2CCCCC2)c1C	28.8	-1.7	66.1*	3.2	18.6	2.7	14.3	.
O=C1C=C(N2CCOCC2)c2cccc3cccc1c23	.	.	.	0.7	.	.	.	.
c1ccc2c(-c3nnc4n3CCCCC4)cc(-c3ccncc3)nc2c1	.	-9.9	11.0	-1.5	-4.5	6.1	.	.
CCn1nc(C)c(C(=O)Nc2cc(Oc3cc(C)cc(C)c3)cc([N+](=O)[O-])c2)c1C	13.9	7.5	52.8*	-0.1	70.7	30.5	59.5*	51.4*
Cc1ccc(NC(=O)COC(=O)C2=COCCO2)c([N+](=O)[O-])c1	-1.9	-0.4	-4.2	-1.8	-14.3	2.7	.	.
N#Cc1ccccc1NC(=O)c1ccccc1OCC(=O)Nc1ccc2c(c1)oc1ccccc12	5.2	-2.0	62.5*	8.2	11.0	3.2	11.2	.
COc1ccc(C2=NN(C(=O)COC(=O)c3ccc(S(C)(=O)=O)c([N+](=O)[O-])c3)C(c3ccco3)C2)cc1 (configuration not stated)	-11.1	.	97.6*	0.4	95.9*	.	91.1*	52.5*
COc1cc(C#Cc2c(-c3cncn3C)n(C)c3ccc(-c4ccc(OC)c(OC)c4)cc23)cc(OC)c1	12.9	.	52.0*	1.2	49.4	.	22.6	.
CC(C)(C)C(=O)O/N=C(\N)c1c(Cl)cccc1Cl	-0.6	9.0	53.6*	0.1	8.6	1.9	-6.0	.
CCN(CC)S(=O)(=O)c1ccc(N/N=C/c2cc(OC)ccc2O)nc1	108.1*	23.1	79.6*	4.2	103.8*	-12.8	83.3*	22.6
Oc1[nH]c2ccccc2c1N=Nc1ncnc2c1oc1ccccc12	1.8	8.5	100.4*	.	-3.8	2.4	2.1	.
